# About 37,000 (12%) of roughly 300,000 compounds were called active. This excerpt belongs to a sample that is enriched for actives. Unmarked numbers belong to inactive results. Cut-off read from the data, not from the text of the source: active = max response mostly above about 13% (no sharp cut-off); inactive = mostly below about 14%.
# Assay: Cycloheximide Counterscreen for Small Molecule Inhibitors of Shiga Toxin; note: read at 38.3 µM for the half of the compounds with a filed dose; 0% is about no effect
# Settings: cell reporter, cycloheximide protein synthesis inhibition counterscreen; hits give high values
row,Compound,max response
1,Cc1ccccc1Nc1nc(-c2cccnc2)cs1,40.6% (active)
2,COc1ccc(CCNC(=O)C2CCCN(S(=O)(=O)c3ccc(OC)cc3)C2)cc1 (centres undefined),-5.86%
3,Cc1ccc(C(=O)Nc2nc(N)n(-c3ccccc3)n2)cc1,20.3% (active)
4,O=C(COC(=O)c1cccs1)NCc1cccs1,16.3% (active)
5,O=C(C1CCCO1)N(Cc1ccccc1)c1ccccc1 (centres undefined),-0.517%
6,CCC(=O)N1CCc2cc(S(=O)(=O)CCC(=O)N3CCN(c4ccccc4F)CC3)ccc21,2.85%
7,COc1ccc(C(=O)C2CCCN(S(=O)(=O)c3cccc(C)c3)C2)c(C)c1 (centres undefined),1.12%
8,CC(=O)Nc1ccc(Nc2ncnc3c2nnn3Cc2ccccc2Cl)cc1,-1.15%
9,O=C(CC1CCCCC1)NCc1ccco1,-1.2%
10,COc1ccc(CCc2nc(-c3cccs3)no2)cc1,67.2% (active)
11,COc1ccc(-c2nnc3ccc(SCc4ccccc4)nn23)cc1,-1.33%
12,CCC(C(=O)OCC(=O)Nc1ccc(C(=O)Nc2ccc(OC)cc2)cc1)c1ccccc1 (centres undefined),11.5%
13,COc1ccc(CS(=O)/C(Cl)=C(/Cl)C(=O)Nc2ccc(OC)nc2)cc1 (centres undefined),-16.6%
14,O=C(COc1ccc2ccccc2c1)N1CCN(C(=O)c2cccs2)CC1,-3.04%
15,CCCc1cc(=S)n2c([nH]c3ccccc32)c1C#N,9.34%
16,N/C(=N\S(=O)(=O)c1cc(C(F)(F)F)cc(C(F)(F)F)c1)c1cccs1,0.609%
17,O=c1[nH]c(NCCO)nnc1Cc1ccc(Cl)cc1,-3.78%
18,Cc1ccccc1CSc1nnc(-c2ccccn2)n1N,27% (active)
19,O=C(Nc1ccc(Br)cn1)c1ccc([N+](=O)[O-])cc1Cl,51.7% (active)
20,CCCS(=O)(=O)N1CCC(CCOc2ccccc2)(C(=O)OCC)CC1,-1.66%
21,Cc1ccc(-c2csc(-c3c[nH]c4ccccc34)n2)cc1,52.5% (active)
22,CCCC(=O)N1CCN(c2nnc(-c3ccc(C)cc3)c3ccccc23)CC1,-7.1%
23,CS(=O)(=O)Nc1ccc(C2=NN(S(C)(=O)=O)C(c3cccs3)C2)cc1 (centres undefined),33.7% (active)
24,O=C(Nc1ccccc1)c1cccnc1Nc1ccccc1,15%

row,Compound,max response
1,O=[N+]([O-])c1cccc(C2=NCCS2)c1,7.65%
2,O=C(NNC(=S)NC(=O)c1cn(-c2ccccc2)nc1-c1ccccc1)c1ccncc1,2.78%
3,O=S(=O)(c1ccc(-c2ccno2)s1)N1CCCCC1,-3.51%
4,Cc1cccc(C(=O)N2CCCN(C(=O)c3cccc(C)c3)CC2)c1,-1.57%
5,CCOc1ccc(C(CC(=O)O)NC(=O)Cc2ccccc2)cc1OC (centres undefined),-1.44%
6,Cc1cc(OC(C)C(=O)Nc2ccc(S(=O)(=O)Nc3onc(C)c3C)cc2)cc(C)c1Cl (centres undefined),-2.3%
7,Cc1ccc(NS(=O)(=O)c2c(C)[nH]c(C)c2C(=O)N2CCCCC2)c(C)c1,18%
8,C=CCN1C(=O)NC(=O)/C(=C/c2ccc(OCC(=O)Nc3ccc(C)cc3)cc2)C1=O,14.5% (active)
9,COc1ccc(-c2c(NC(=O)c3ccco3)oc3ccc(Cl)cc3c2=O)cc1,1.49%
10,Cc1ccc(CC(=O)Nc2cccc(C#N)c2)cc1,14.1%
11,COc1ccc(NC2=CC(=S)NC(C)(C)C2)cc1,-1.18%
12,COc1ccc(/C=C/C(=O)c2cc(Br)ccc(=O)c2O)cc1,-1.31%
13,Cc1cc(NC(=O)CCC(=O)N(CC(=O)NC2CCCC2)c2ccc(F)cc2)no1,-7.13%
14,Cc1ccc(-n2c(SCC(=O)Nc3ccc4c(c3)OCO4)nnc2-c2ccoc2C)cc1,-6.42%
15,O=C(Cc1ccc(-c2ccccc2)cc1)NC(c1ccccc1)c1ccccc1,1.24%
16,CCC1(C)Cc2c(sc3nc(SC)nc(N)c23)CO1 (centres undefined),8.94%
17,CC(C)CNC(=O)C(=O)Nc1ccc(N(C)C)cc1,38.6% (active)
18,c1ccc(-c2nccc(-c3ccc(-n4cnc5ccccc54)cc3)n2)nc1,-1.84%
19,O=C(COC(=O)c1cc(=O)[nH]c2ccccc12)Nc1nc(-c2cccc(Br)c2)cs1,0.762%
20,O=C(Nc1ccncc1)c1ccccc1[N+](=O)[O-],-7.9%
21,CCCCn1c(SCC(=O)N2CCOCC2)nc2c1c(=O)n(C)c(=O)n2C,-6.86%
22,CC(C)Cc1nnc(NC(=O)CCc2ccccc2)s1,-1.48%
23,COc1ccc(C2CC(c3ccccc3)=NN2C(=O)CSc2nccc(=O)[nH]2)cc1 (centres undefined),40% (active)
24,c1ccc2c(C[n+]3csc4ccccc43)cccc2c1,9.31%

row,Compound,max response
1,Cc1ccnc(NC(=O)Cn2ccc([N+](=O)[O-])n2)c1,-1.7%
2,CC1=CCC2C(=O)N(c3cccc(C(=O)NC(C)c4ccccc4)c3)C(=O)C2C1 (centres undefined),-2.5%
3,Cc1ccc(C(=O)N/C(=C/c2cccs2)C(=O)N2CCCCC2)cc1,13.7%
4,COc1ccc(C(=O)NC2CCN(C(=O)Nc3ccc(F)cc3)CC2)cc1,-4.59%
5,Cc1[nH]n(-c2ccc(Cl)cc2)c(=O)c1/C=N/n1c(C)nc2ccccc2c1=O,-2.58%
6,NC(=O)c1ccccc1NC(=O)c1ccccc1F,14.9%
7,COc1cc2c(cc1/C=C1/NC(=O)N(c3ccccc3)C1=O)OCO2,6.72%
8,CN(CCc1ccccn1)C(=O)c1ccc(OC2CCN(CCc3ccccc3)CC2)cc1,17% (active)
9,O=C(CO/N=C/c1ccccc1O)NNC(=O)c1ccccc1Cl,-2.64%
10,CN(C)C(=O)c1coc2nc3ccccc3nc12,4.74%
11,C/C(=N\NC(=O)C1(C)CC1(Br)Br)c1ccc(C)cc1C (centres undefined),12.6%
12,CC(=O)OCc1cc2cc(C)ccc2[nH]c1=O,-2.45%
13,COc1cc(Cl)c(C)cc1NC(=O)CSc1nnc(-c2ccco2)n1CC(C)C,-3.52%
14,CC(C)(C)c1csc(NC2=NS(=O)(=O)c3ccccc32)n1,26.2% (active)
15,Cc1ccc(NC(=O)CSc2nnc(CNC(=O)c3ccccc3F)o2)cc1Cl,7.13%
16,COC(=O)c1ccc(NC(=O)Nc2ccc(C)cc2)cc1,25.1% (active)
17,FC(F)(F)c1nc(-c2ccccc2)ncc1-c1nnnn1-c1ccccc1,-1.17%
18,NNC(=O)CSc1nnc(-c2ccccc2)n1-c1ccccc1,-4.61%
19,CC(C)C(NC(=O)c1ccc(Cl)cc1)C(=O)O (centres undefined),-2.96%
20,CC(NC(=O)C(=O)Nc1nccs1)c1ccccc1 (centres undefined),-0.875%
21,COc1ccc(CNC(=O)C2CCN(S(=O)(=O)c3ccc(SC)cc3)CC2)cc1,10.4%
22,COc1ccc(CCN2C(=O)C(C)=C(C)C2=O)cc1OC,1.83%
23,Cc1ccc(S(=O)(=O)N2CCN(C)CC2)cc1,1.47%
24,Cc1ccc(C(=O)Nc2ccc(C)c(S(=O)(=O)N(C)C)c2)s1,73.5% (active)

row,Compound,max response
1,COc1ccc(CN2C(=O)C(C)S/C2=N/N=C/c2ccco2)cc1 (centres undefined),31.9% (active)
2,Cc1ccc(C(=O)N2CCC(n3nccc3NC(=O)Nc3cccc(F)c3)CC2)cn1,-3.88%
3,Cc1ccc(C)c(N2CCN(C(=O)CCCn3c(=O)c4cccn4c4cccnc43)CC2)c1,-1.51%
4,CC(=O)NC(CC(=O)O)c1ccc(F)cc1 (centres undefined),-1.3%
5,C=C(C)COc1ccc(-c2ncncc2-c2ccc(OC)cc2)c(O)c1,13.2%
6,O=C(NCCc1ccccn1)c1cc(-c2ccc(Cl)cc2)nc2ccccc12,-4.89%
7,COc1cc(NC(=S)NCCSc2ccc(C)cc2)cc(OC)c1,2.45%
8,Cc1ccc(OCCCC(=O)NC(C)c2ccccc2)c(C)c1 (centres undefined),6.31%
9,COc1ccc(Br)cc1CN(C)CC(=O)Nc1cc(Cl)cc(Cl)c1,-1.13%
10,COc1cccc(NC(=O)C2CCCN(c3ncnc4c3nc3n4CCCCC3)C2)c1 (centres undefined),9.28%
11,CCN(c1cccc(C)c1)S(=O)(=O)c1ccc(-c2coc(C)n2)cc1,-4.01%
12,CC(=O)Nc1ccccc1OC(=O)N1CCOCC1,11.6%
13,Cc1ccc(N(Cc2ccccc2O)C(=O)c2ccccc2F)cc1,-1.08%
14,CCOC(=O)N1CCC(N2Cc3cccc(C(=O)Nc4ccc(S(=O)(=O)N(CC)CC)cc4)c3C2=O)CC1,-7.45%
15,CSc1ccc(/C=N/NC(=O)c2cccc(Cl)c2)cc1,96.6% (active)
16,OCC1(Cc2ccccc2C(F)(F)F)CCN(Cc2ccncc2)CC1,0.237%
17,O=C(CN1CCN(c2ccc(F)cc2)CC1)Nc1ccccc1,-1.97%
18,O=C(Oc1ccc([N+](=O)[O-])cc1)c1ccc2ccccc2n1,33.2% (active)
19,COc1cc(CCC(=O)OCC(=O)Nc2cccc(S(N)(=O)=O)c2)cc(OC)c1OC,-3.66%
20,O=C(O)CCCn1c(=O)c2cccn2c2ccc(F)cc21,-0.924%
21,O=C(CNC(=O)c1ccc(Br)o1)Nc1ccccc1,-2.14%
22,Cc1ccc(O)c(/C=N/NC(=O)COc2ccc3c(C)cc(=O)oc3c2)c1,-8.1%

# Source: PubChem BioAssay AID2314 (National Center for Advancing Translational Sciences (NCATS), 2010)
